Experimental findings from PubChem BioAssay (NCI) are described below.

Structures are written as SMILES. Compounds without any hit were thinned out: in the full panel of roughly 79,000, 15% have a hit. A number with no mark means an inactive call. Activity calls are given as the source filed them. Rule as the data show it: active = growth inhibition above about 70%; inactive = the rest.

Experiment [1] in a line: NCI Yeast Anticancer Drug Screen. Data for the rad50 strain (AID 155).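 Also: 0% = growth of vehicle-only cultures of the same strain.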 As to conditions: S. cerevisiae rad50 strain growth inhibition, stronger effect = higher value. Put shortly: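 Vehicle-treated cultures provide the reference for the growth inhibition reported for compound-exposed, repair-deficient yeast.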
A short description of experiment [2]: NCI Yeast Anticancer Drug Screen. Data for the mec2-1 strain (AID 157). As to conditions: S. cerevisiae mec2-1 strain, stronger effect = higher value. An outline of the steps: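 Vehicle-treated cultures served as reference for growth inhibition of compound-exposed mec2-1 yeast.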
A short description of experiment [3]: NCI Yeast Anticancer Drug Screen. Data for the sgs1 mgt1 strain (AID 161).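 Also: 0% = growth of cultures given vehicle only.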 As to conditions: S. cerevisiae sgs1 mgt1 strain, stronger effect = higher value. Put shortly: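 Test agents were incubated with a DNA-repair-mutant yeast strain. Growth was then read and compared against vehicle-treated controls.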
Experiment [4] in a line: NCI Yeast Anticancer Drug Screen. Data for the cln2 rad14 strain (AID 165).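 Also: 0% = growth equal to vehicle treated cultures.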 As to conditions: S. cerevisiae cln2 rad14 strain, stronger effect = higher value. Put shortly:
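Each compound was tested on cln2 rad14 yeast. Inhibition of growth was calculated against vehicle-exposed controls.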

Experiment [5] in a line: NCI Yeast Anticancer Drug Screen. Data for the bub3 strain (AID 167). As to conditions: S. cerevisiae bub3 mutant strain, stronger effect = higher value. Put shortly: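 Mutant yeast screening strain plus compound; vehicle-treated cultures serve as the 0% inhibition reference.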
Experiment [6] in a line: NCI Yeast Anticancer Drug Screen. Data for the mlh1 rad18 strain (AID 175). To be noted: S. cerevisiae mlh1 rad18 strain growth inhibition, stronger effect = higher value. An outline of the steps:
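Vehicle-treated cultures served as the reference for growth inhibition in a yeast strain carrying DNA damage repair alterations exposed to each compound.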

Setting [7] is: at 5.0 µM (retest, dose inferred, filed as 0.5).
Setting [8] is: at 50.0 µM (retest, dose inferred, filed as 5.0).

As to `CCN(C(=O)O)c1ccc(/C=C/c2ccnc3ccccc23)cc1`, the growth inhibition in experiment [1] (setting [7]) was 4%; in experiment [1] (setting [8]) it was 94% (active); in experiment [1] (at 50.0 µM), 2.4%; in experiment [2] (setting [7]), -16%; in experiment [2] (setting [8]), 96% (active); in experiment [2] (at 50.0 µM), -17.9%. The growth inhibition is 5% in experiment [3] (setting [7]); 96% (active) in experiment [3] (setting [8]); 40.1% in experiment [3] (at 50.0 µM); -26% in experiment [4] (setting [7]); 91% (active) in experiment [4] (setting [8]); -0.1% in experiment [4] (at 50.0 µM). Besides, the growth inhibition in experiment [5] (setting [7]) is -17%; in experiment [5] (setting [8]) it was 95% (active); in experiment [5] (at 50.0 µM) it was 23%; in experiment [6] (setting [7]), -7%; in experiment [6] (setting [8]), 91% (active); in experiment [6] (at 50.0 µM) it was 29.4%.

On to `O=C1C=CC(=O)c2c(O)c(N3CCC[C@H]3CO)c(Cl)c(O)c21`, for which the growth inhibition in experiment [1] (setting [7]) is 20%; in experiment [1] (setting [8]), 90% (active); in experiment [1] (at 50.0 µM), 61.2%; in experiment [2] (setting [7]), 14%; in experiment [2] (setting [8]), 90% (active); in experiment [2] (at 50.0 µM), 78.9% (active). Also, the growth inhibition in experiment [3] (setting [7]) is 19%; in experiment [3] (setting [8]) it was 95% (active); in experiment [3] (at 50.0 µM) it was 23.9%; in experiment [4] (setting [7]), 13%; in experiment [4] (setting [8]), 51%; in experiment [4] (at 50.0 µM), 20%. The growth inhibition in experiment [5] (setting [7]) is 25%; in experiment [5] (setting [8]), 97% (active); in experiment [5] (at 50.0 µM), 34.5%; in experiment [6] (setting [7]), 31%; in experiment [6] (setting [8]), 90% (active); in experiment [6] (at 50.0 µM), 41.6%.

Take `O=C(O)c1cc2cc3ccccc3cc2cc1O`: the growth inhibition is -1% in experiment [1] (setting [7]); 32% in experiment [1] (setting [8]); 73.3% (active) in experiment [1] (at 50.0 µM); 2% in experiment [2] (setting [7]); 34% in experiment [2] (setting [8]); 57.2% in experiment [2] (at 50.0 µM). In addition, the growth inhibition in experiment [3] (setting [7]) was 3%; in experiment [3] (setting [8]), 36%; in experiment [3] (at 50.0 µM), 81% (active); in experiment [4] (setting [7]) it was -1%; in experiment [4] (setting [8]), 14%; in experiment [4] (at 50.0 µM), 55.2%. In addition, the growth inhibition in experiment [5] (setting [7]) was 0%; in experiment [5] (setting [8]) it was 22%; in experiment [5] (at 50.0 µM) it was 51.2%; in experiment [6] (setting [7]), -1%; in experiment [6] (setting [8]) it was 27%; in experiment [6] (at 50.0 µM) it was 64.7%.

Regarding `COCCN1C(=O)C2c3[nH]c4ccccc4c3C3CCC(C(C)(C)C)CC3C2C1=O` (stereo not given), the growth inhibition in experiment [1] (setting [7]) is -2%; in experiment [1] (setting [8]), 98% (active); in experiment [1] (at 50.0 µM) it was 93.8% (active); in experiment [2] (setting [7]) it was -1%; in experiment [2] (setting [8]) it was 98% (active); in experiment [2] (at 50.0 µM), 96% (active). The growth inhibition in experiment [3] (setting [7]) is -7%; in experiment [3] (setting [8]), 98% (active); in experiment [3] (at 50.0 µM) it was 88.7% (active); in experiment [4] (setting [7]), -21%; in experiment [4] (setting [8]), 96% (active); in experiment [4] (at 50.0 µM), 95.6% (active). The growth inhibition in experiment [5] (setting [7]) is -4%; in experiment [5] (setting [8]), 94% (active); in experiment [5] (at 50.0 µM), 94.2% (active); in experiment [6] (setting [7]) it was 4%; in experiment [6] (setting [8]) it was 98% (active); in experiment [6] (at 50.0 µM), 94.5% (active).

On to `O=C(Nc1cccc(Br)c1)Oc1cccc2cccnc12`, for which the growth inhibition is 61% in experiment [1] (setting [7]); 97% (active) in experiment [1] (setting [8]); 85.7% (active) in experiment [1] (at 50.0 µM); 65% in experiment [2] (setting [7]); 99% (active) in experiment [2] (setting [8]); 89.8% (active) in experiment [2] (at 50.0 µM). The growth inhibition is 99% (active) in experiment [3] (setting [7]); 99% (active) in experiment [3] (setting [8]); 85.3% (active) in experiment [3] (at 50.0 µM); 76% (active) in experiment [4] (setting [7]); 99% (active) in experiment [4] (setting [8]); 81.1% (active) in experiment [4] (at 50.0 µM). Also, the growth inhibition was 91% (active) in experiment [5] (setting [7]); 73% (active) in experiment [5] (setting [8]); 87.8% (active) in experiment [5] (at 50.0 µM); 64% in experiment [6] (setting [7]); 98% (active) in experiment [6] (setting [8]); 85% (active) in experiment [6] (at 50.0 µM).

Take `CC(NNC(=S)N1CC2CCC(CC2)C1)c1cc2ccccc2cn1` (stereo not given): the growth inhibition in experiment [1] (setting [7]) is 97% (active); in experiment [1] (setting [8]), 97% (active); in experiment [1] (at 50.0 µM), 96.9% (active); in experiment [2] (setting [7]) it was 97% (active); in experiment [2] (setting [8]), 99% (active); in experiment [2] (at 50.0 µM), 97.4% (active). For the same compound, the growth inhibition in experiment [3] (setting [7]) is 98% (active); in experiment [3] (setting [8]), 99% (active); in experiment [3] (at 50.0 µM), 94.5% (active); in experiment [4] (setting [7]), 72% (active); in experiment [4] (setting [8]), 61%; in experiment [4] (at 50.0 µM), 92.6% (active). Moreover, the growth inhibition in experiment [5] (setting [7]) is 98% (active); in experiment [5] (setting [8]), 99% (active); in experiment [5] (at 50.0 µM) it was 98.2% (active); in experiment [6] (setting [7]) it was 98% (active); in experiment [6] (setting [8]), 99% (active); in experiment [6] (at 50.0 µM) it was 98% (active).

Regarding `CN(C)c1ccc(C(O)(Cc2cccc(C#N)c2)c2ccc(N(C)C)cc2)cc1`, the growth inhibition in experiment [1] (setting [7]) is 2%; in experiment [1] (setting [8]), -13%; in experiment [1] (at 50.0 µM), 63.5%; in experiment [2] (setting [7]), 0%; in experiment [2] (setting [8]) it was -6%; in experiment [2] (at 50.0 µM), 55.9%. Moreover, the growth inhibition was -4% in experiment [3] (setting [7]); -10% in experiment [3] (setting [8]); 52.8% in experiment [3] (at 50.0 µM); -2% in experiment [4] (setting [7]); -16% in experiment [4] (setting [8]); 66% in experiment [4] (at 50.0 µM). The growth inhibition in experiment [5] (setting [7]) was 2%; in experiment [5] (setting [8]) it was -5%; in experiment [5] (at 50.0 µM), 69%; in experiment [6] (setting [7]), -2%; in experiment [6] (setting [8]), -70%; in experiment [6] (at 50.0 µM) it was 56.8%.

As to `CNc1ccc2c(c1)c1ccccc1n2C`, the growth inhibition in experiment [1] (setting [7]) is 11%; in experiment [1] (setting [8]), 26%; in experiment [1] (at 50.0 µM), 71.3% (active); in experiment [2] (setting [7]), 2%; in experiment [2] (setting [8]) it was -67%; in experiment [2] (at 50.0 µM) it was 4.2%. In addition, the growth inhibition in experiment [3] (setting [7]) was 3%; in experiment [3] (setting [8]), 21%; in experiment [3] (at 50.0 µM), 40.1%; in experiment [4] (setting [7]), -1%; in experiment [4] (setting [8]) it was -1%; in experiment [4] (at 50.0 µM) it was 65.5%. Further, the growth inhibition in experiment [5] (setting [7]) was -1%; in experiment [5] (setting [8]) it was 35%; in experiment [5] (at 50.0 µM), 74.5% (active); in experiment [6] (setting [7]), 14%; in experiment [6] (setting [8]) it was 34%; in experiment [6] (at 50.0 µM), 52%.

For the compound `CC(=O)NC1=C(Oc2ccccc2)C(=O)c2ccccc2C1=O`, the growth inhibition in experiment [1] (setting [7]) is 94% (active); in experiment [1] (setting [8]), 99% (active); in experiment [1] (at 50.0 µM), 99.2% (active); in experiment [2] (setting [7]), 98% (active); in experiment [2] (setting [8]) it was 100% (active); in experiment [2] (at 50.0 µM), 97.8% (active). Also, the growth inhibition was 88% (active) in experiment [3] (setting [7]); 100% (active) in experiment [3] (setting [8]); 99.1% (active) in experiment [3] (at 50.0 µM); 89% (active) in experiment [4] (setting [7]); 100% (active) in experiment [4] (setting [8]); 70% (active) in experiment [4] (at 50.0 µM). Besides, the growth inhibition in experiment [5] (setting [7]) is 98% (active); in experiment [5] (setting [8]), 100% (active); in experiment [5] (at 50.0 µM), 94.5% (active); in experiment [6] (setting [7]), 96% (active); in experiment [6] (setting [8]) it was 99% (active); in experiment [6] (at 50.0 µM) it was 99.1% (active).

Regarding `Cn1c(N)c(N=Nc2ccc(S(N)(=O)=O)cc2)c(=O)n(C)c1=O`, the growth inhibition was 0% in experiment [1] (setting [7]); 24% in experiment [1] (setting [8]); -23.8% in experiment [1] (at 50.0 µM); 22% in experiment [2] (setting [7]); -4% in experiment [2] (setting [8]); -6.75% in experiment [2] (at 50.0 µM). Also, the growth inhibition was 7% in experiment [3] (setting [7]); 10% in experiment [3] (setting [8]); -36.8% in experiment [3] (at 50.0 µM); 27% in experiment [4] (setting [7]); 8% in experiment [4] (setting [8]); 28.7% in experiment [4] (at 50.0 µM). The growth inhibition was 6% in experiment [5] (setting [7]); 9% in experiment [5] (setting [8]); -44.8% in experiment [5] (at 50.0 µM); 5% in experiment [6] (setting [7]); 10% in experiment [6] (setting [8]); -9.4% in experiment [6] (at 50.0 µM).
